The campaign covered roughly 53,000 sequences. About 3,700 (7%) were called active. The sample as a whole holds a higher share of actives than the screen did. Unmarked numbers belong to inactive results.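 How the source made its calls: active means gene knockdowns whose robust z-score for IL-1 alpha signal is at least 2 or at most -2, so actives lie on both sides; inactive means the rest.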
Assay: Components of the Cytosolic LPS Sensing Pathway: Gene Identification via Genome-wide siRNA Screen;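 further: robust z of the log signal after scaling to non-targeting control siRNA wells of the plate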
Conditions: RAW264.7 macrophages, IL-1a HTRF, actives lie on both sides, screened at 100 nM (by protocol), cells primed 5 h with Pam3CSK4 first
Method in brief: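 Read-out: IL-1a HTRF on supernatant, divided by plate negative-control median ×100, log-transformed and converted to robust z-score. Cells were RAW264.7 given 100 nM siRNA, Pam3CSK4-primed 5 hours, then LipidA-transfected 24 hour.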

| Sequence | z-score |
| --- | --- |
| CGGCAAGAUGUCUACUAACTT against Wdtc1 | 0.655 |
| GGUCUUCGCCACAUGGAAATT against Crkl | 0.436 |
| GGAGUAUGAUUCAGAAAUGTT against Scn11a | -0.607 |
| GGCCUUGUAUCUCUUUACATT against Hdgf | 0.425 |
| GCGGUCACGUGUGAUGGAUTT against Zfp653 | 3.98 (active) |
| GGUUUUGUAGGAGUCUCUCTT against Vmn1r54 | 0.247 |
| CCAAUGUUACGAGAAACUUTT against Smug1 | 1.02 |
| CCAGGUCGAACUUCUGUGCTT against Slc39a8 | -0.82 |
| GGUUACCUAGAAGUGGACUTT against Igsf6 | 0.201 |
| GGGAAUUUGCUCCUGAAAGTT against Pcdhb6 | -0.936 |
| GGCGAAUUGUAUUUGAAAGTT against Lactb | 0.686 |
| GGCACAUGAGACAGCUUUUTT against Tmem160 | 0.0311 |
| GCAAGUCAGCUACAACUGUTT against Rnasek | 0.0313 |
| GGACUUUUCUGCUAUUUACTT against Kcnh2 | -0.471 |
| GGAUUUCCCAUCAAAGACGTT against Serpinf2 | 0.155 |
| GGAAGAAGAAGACCAGGGATT against Parvb | -0.0188 |
| GCUAGGUGCUGCUACGAAATT against Tex13c3 | -0.0824 |
| GGUGCAAGUGCAGUUUCAATT against Fxyd6 | 2.38 (active) |
| CUCUAGUGUUACACUUAUUTT against Tefm | 2.83 (active) |
| GGUAGAAGAGAGUAUCAACTT against Commd1 | 1.28 |
| GCCGUCAGACAAGGAGGAATT against Magi1 | 2.43 (active) |
| GCUCAUGCAUGGCUGUACATT against Gbp9 | 0.603 |

| Sequence | z-score |
| --- | --- |
| GGAUGUCCUUGACUUUAAATT against Atp6v0a4 | 0.704 |
| CCAGAAUGUCACUGCCAGUTT against Zfy1 | 1.34 |
| CCUACAGAGGUGCCAUUGUTT against Naa60 | -0.244 |
| CGAAAUCAGAACCUGGGAATT against Hacd3 | 2.73 (active) |
| GGGCCCAUUUUCAGAAAUGTT against Tagln3 | 0.0546 |
| CCCUGCUUCGUGUGCUAUUTT against C130074G19Rik | 0.499 |
| GGUCAUGUCCAUCCCAAAGTT against Ficd | 1.15 |
| GCAGGUUCAUACGAUCCAGTT against Plekha3 | -0.7 |
| GGACCUUUUGUCUAUAAUGTT against Arl4c | 0.759 |
| GGUUAAUAUUAGCAUCGUCTT against Zdhhc23 | 0.908 |
| GCUCCAUGAAUGUCCAACATT against Sphkap | -2.41 (active) |
| CCAGACACAUAGGACAAAATT against Slco3a1 | -0.00454 |
| GCAGUUUGUGGAUAUGUCATT against Treh | 0.604 |
| GCACCAUUCUAGGAGUCAUTT against Lonp2 | -0.504 |
| GGCCUACGAACAGGUCAUGTT against Foxa2 | 0.0835 |
| GCAGCAUGAAUCACACCUUTT against Dtd2 | -1.29 |
| GCAGGUGAAGAGUGAUUUUTT against Il10 | 0.318 |
| GGAGUCCUACGUCAAAGAATT against Pigz | -0.251 |
| GGGUCAUGGACAAUAGAAATT against Olfr52 | -0.833 |
| GCUCAUUCCAGGUAUCUGATT against Fcna | -1.19 |
| GGCCUAAACACGGUUUUCATT against Ppm1n | 3.72 (active) |
| GGAAAUAAAGUCCAUAGAATT against B3gnt3 | 0.00261 |

| Sequence | z-score |
| --- | --- |
| GCUAUAGGGACCUCUGUCATT against Cdh5 | -2.72 (active) |
| GCGAUGCUCCUAAUUCUUATT against Dusp21 | -1.18 |
| GCCUCUAUAUCUUUCACUGTT against Olfr1209 | -2.16 (active) |
| GGUGAAAGACCACAAAUUCTT against Prkca | -0.824 |
| GCUCUCAUCAGACUUCGAGTT against Zfp202 | 0.0887 |
| GGCUAAAAAGAGUAGACUATT against Irs1 | 1.14 |
| GGUUGUGUUUACCAUGAAGTT against Rps6ka6 | 0.684 |
| GGCCUAAGCAAGUUGCGCATT against Fbxl8 | 1.5 |
| GGAAGACAUUCACGAUUGUTT against Deptor | -0.0976 |
| GCCAGGAUACUAAGUGUUUTT against Jpt2 | 1.05 |
| GUUUUUGCUAUGGCUCGUATT against H3c1 | 0.92 |
| GGAAAUCAUCUUUUCAGAUTT against Slc7a12 | -0.443 |
| GGCGAUAAGGAACAGAAGUTT against Ppp3r1 | -0.199 |
| GGUAUUAAGUUCCUGUAAUTT against Ahcyl2 | -1.62 |
| GGUCACUCAAAGAAUUAUGTT against Srr | -1.05 |
| CCGAAGUCAACUAAACUUATT against Rmc1 | 0.732 |
| GGUUCUGGAGAACAGAGUCTT against 4930483J18Rik | -0.44 |
| CCAUUCUCUUUACCUCAAUTT against Rdh12 | -0.161 |
| GGAGUUCAUUCUGGAUAUCTT against Matn2 | 1.24 |
| GGUCUCGCUCCAAGGAAGATT against Tra2b | 2.56 (active) |
| GGCUGGUCAAAAUUUGGAATT against Cdca2 | -0.9 |
| GGUUGGAAAUGACUAAUAATT against Slco6c1 | -1.01 |

| Sequence | z-score |
| --- | --- |
| CGUGGCUCACAAUAAAUGCTT against Cfd | 0.385 |
| GGAUCAUCCAAGUGUUCCGTT against Olfr555 | 1.51 |
| GGCUUCAUUCGUAGGCCAUTT against Smcr8 | 1.64 |
| GCUGCCGUUUAAAUAUAUGTT against D10Wsu102e | 0.31 |
| GCCUACUCCCAAGAGGAAATT against Gprc5a | 2.32 (active) |
| GGAAAUGCCAUAGUCCUAUTT against Mrgprb5 | -2.54 (active) |
| GGAUAAAGCCACAUUUGGUTT against Apoh | -0.483 |
| GGAGAUAUCCAUCAAUAGUTT against Nbr1 | 0.874 |
| GGGAUCAAAACAUACUGUGTT against Klra4 | 0.0891 |
| GCACAAUGACGCACUUACCTT against Pik3r2 | 0.693 |
| GGAUAGUCAUCAACAGAGCTT against Psma7 | -2.42 (active) |
| GGUUUCCUUUGUCUGUUUUTT against 9530091C08Rik | -0.509 |
| GCUGCUCAAGUUGUGGUGATT against Sord | 1.56 |
| GCAUGAAAAGGUAUUACUCTT against Exoc6 | 0.734 |
| GGUUGCGUGUGGUUACUAUTT against Herc4 | 0.161 |
| GGAACACAAAUUGUGCUUATT against Zfp462 | 0.199 |
| GGAGGUAAAAGAUGAGAAATT against Plekho1 | 1.57 |
| GGAGUGAGUCCUGAAGCAATT against Ifna12 | -0.372 |
| CCUUGAUUGAGCCUGACUUTT against Hook2 | 0.543 |
| GGUGGAAUGAGGAAACAACTT against Cck | -0.945 |
| GGUCAUCAGAAGAAUCAAGTT against Arr3 | 2.13 (active) |
| GGAACAGAUAACAUUAUGGTT against Cpeb3 | 2.79 (active) |

| Sequence | z-score |
| --- | --- |
| CCAUCCUCAACAAGAUCGATT against Rab4b | 2.25 (active) |
| GCUGAAAACACACCUAGCATT against Gin1 | 1.19 |
| GGAAAAGGUCAUUAUCAUUTT against Hsf3 | -2.11 (active) |
| GGGCUCUGAAUUGAAGAAATT against Ralgps2 | -0.163 |
| GGACAGCUUGUAAAUUGCCTT against Mup21 | -2.05 (active) |
| GGUGUGUUUUGUAUUGAUUTT against Olfr843 | 0.482 |
| GCCGUUCCCAUUAUCGUUUTT against Tmem87a | -0.693 |
| GGAACCCAUCUCUCAAGCATT against Atp5g1 | 0.563 |
| GGCCAAGACCUCAGAGAUUTT against Apoa2 | -1.39 |
| GCUCAUUCUCAAAGGCUUATT against Rdh12 | 0.659 |
| GCAUUUCCCAGCCUGAUACTT against Aif1l | -0.584 |
| GGCUAUUGUUGGUAGAACUTT against Dek | 0.441 |
| GCCAAACGAACAACAAAACTT against Chrm3 | -0.166 |
| GGAGCAAGAUGAAGAAGAGTT against Ticam2 | -2.26 (active) |
| GCACAUACAGAGCUCGUCUTT against Zkscan6 | -0.471 |
| GGGUACGUGAAGAAACUUCTT against Meig1 | -2.23 (active) |
| CGCAGACAGUUUGAGGCUGTT against Gpbp1 | -2.34 (active) |
| CGAGCAUAAAAGUUAUGUGTT against Chaf1b | 1.07 |
| GGAACUGCUCAAGAUCAAGTT against Plagl2 | 1.92 |
| GGCUUGUUCAAGAGAAGAUTT against Slc25a41 | 0.177 |
